# Out of some 39,000 compounds screened, about 3,300 (8.5%) were called active. Many of the other results were omitted from the sample, so actives are more common in it than they were.
# System: HepG2
# Assay: cytotoxicity call (relative viability < 0.9)
# Conditions: 10 µM
row,Compound,cytotoxicity call
1,CCS(=O)(=O)Nc1ccc2c(c1)C(=O)N(C)C[C@H](OC)[C@@H](C)CN(CCC(F)(F)F)[C@@H](C)CO2,inactive
2,C[C@H](CO)N1C[C@H](C)[C@@H](CN(C)S(C)(=O)=O)OCCCC[C@H](C)Oc2ccc(NC(=O)Nc3ccc(C(F)(F)F)cc3)cc2C1=O,inactive
3,C[C@@H]1CN([C@@H](C)CO)C(=O)c2cc(NC(=O)CCCN(C)C)ccc2O[C@H]1CN(C)Cc1ccncc1,inactive
4,COc1cccc(NC(=O)N(C)C[C@H]2Oc3ncc(C#Cc4ccncc4)cc3C(=O)N([C@H](C)CO)C[C@@H]2C)c1,inactive
5,C[C@H](CO)N1C[C@H](C)[C@@H](CN(C)S(=O)(=O)c2cn(C)cn2)Oc2ccc(NS(C)(=O)=O)cc2CC1=O,inactive
6,COCCOC(=O)N1C(=O)[C@@]2(c3cc(C#CC4=CCCCC4)ccc31)[C@H](c1ccc(OCCO)cc1)N1[C@H](c3ccccc3)[C@H](c3ccccc3)OC(=O)[C@H]1[C@@H]2C(=O)N1CCCCCCC1,inactive
7,C[C@H]1CN([C@@H](C)CO)C(=O)c2cc(NC(=O)Cc3cn(C)c4ccccc34)ccc2O[C@@H]1CN(C)S(C)(=O)=O,inactive
8,COc1ccccc1NC(=O)N(C)C[C@@H]1Oc2ncc(C#CC(C)C)cc2C(=O)N([C@H](C)CO)C[C@H]1C,inactive
9,C[C@H]1CN([C@@H](C)CO)C(=O)Cc2cc(NC(=O)Cn3cnnn3)ccc2O[C@@H]1CN(C)C(=O)Nc1ccc(C(F)(F)F)cc1,inactive
10,CN(C)CCCNC(=O)[C@H]1[C@H](CO)[C@H]2Cn3c(ccc(-c4ccncc4)c3=O)[C@@H]1N2C(=O)C1CC1,inactive
11,O=C(NC1(c2ccccc2)CC1)c1c(CN2CCC(N3CCCCC3)CC2)c(-c2cccc(C(F)(F)F)c2)nc2cc(Br)ccc12,active
12,CN1C(=O)c2cc(NC(=O)C3CCCC3)ccc2OC[C@H]2O[C@@H](CC(=O)NCCc3ccncc3)CC[C@H]21,inactive
13,C[C@H](CO)N1C[C@H](C)[C@@H](CN(C)Cc2ccc(C(=O)O)cc2)Oc2c(NC(=O)Nc3ccc(C(F)(F)F)cc3)cccc2C1=O,inactive
14,O=C(CCN1CCNCC1)N1CCCCC1,inactive
15,COC(=O)Nc1nc2cc(C(=O)c3ccc(F)cc3)ccc2[nH]1,active
16,Cc1noc(C)c1S(=O)(=O)N(C)C[C@@H]1Oc2ccc(NC(=O)CCCN(C)C)cc2CC(=O)N([C@@H](C)CO)C[C@H]1C,inactive
17,CN1CCN(C(=O)C[C@H]2CC[C@H]3[C@@H](COC[C@H](O)CN3C(=O)Nc3ccc4c(c3)OCO4)O2)CC1,inactive
18,NC(=O)CCN1C(=O)c2ccccc2C1=O,inactive
19,Clc1ccc(C(Cn2ccnc2)OCc2c(Cl)cccc2Cl)c(Cl)c1.O=[N+]([O-])O (stereo not given),inactive
20,COc1ccc(NC(=O)Nc2cccc3c2O[C@H](CN(C)Cc2ccc(Oc4ccccc4)cc2)[C@@H](C)CN([C@H](C)CO)C3=O)cc1,inactive
21,C[C@@H]1CN([C@@H](C)CO)C(=O)c2cc(NC(=O)Nc3ccc(F)cc3)ccc2O[C@@H](C)CCCCO[C@@H]1CN(C)C(=O)c1ccccc1,inactive
22,O=C(C[C@@H]1CC[C@@H]2[C@H](COC[C@H](O)CN2S(=O)(=O)c2ccc(F)cc2)O1)NCCN1CCCCC1,inactive
23,C[C@@H]1CN([C@H](C)CO)C(=O)Cc2cc(NC(=O)Cc3cn(C)c4ccccc34)ccc2O[C@@H]1CN(C)Cc1ccc(Cl)c(Cl)c1,active
24,Cc1noc(C)c1NC(=O)N(C)C[C@H]1Oc2ccc(NS(=O)(=O)c3ccccc3)cc2C(=O)N([C@H](C)CO)C[C@@H]1C,inactive

row,Compound,cytotoxicity call
1,COc1ccccc1-c1ccc2c(c1)O[C@@H](CN(C)S(=O)(=O)c1ccccc1)[C@@H](C)CN([C@@H](C)CO)S2(=O)=O,inactive
2,C[C@@H]1CN([C@H](C)CO)S(=O)(=O)c2ccc(C#Cc3cccc(F)c3)cc2O[C@@H]1CN(C)CC1CC1,inactive
3,C[C@@H]1CCCCO[C@H](CN(C)C(=O)Nc2ccc(C(F)(F)F)cc2)[C@@H](C)CN([C@@H](C)CO)C(=O)c2cc(NS(=O)(=O)c3ccccc3)ccc2O1,inactive
4,C[C@@H]1CCCCO[C@@H](CN(C)Cc2ccccc2)[C@@H](C)CN([C@@H](C)CO)C(=O)c2cc(NC(=O)Cc3ccccc3)ccc2O1,inactive
5,Cc1noc(C)c1S(=O)(=O)Nc1ccc2c(c1)CC(=O)N([C@@H](C)CO)C[C@H](C)[C@H](CN(C)C(=O)NC(C)C)O2,inactive
6,Nn1c(-c2ccncc2)n[nH]c1=S,inactive
7,CN(C(=O)c1ccc(Cl)c(N2C(=O)CCS2(=O)=O)c1)[C@H]1CCS(=O)(=O)C1,inactive
8,COc1ccc([Si](C)(C)[C@@H]2[C@@H](CC(=O)N(CCO)Cc3ccccc3)O[C@]3(C(=O)N(Cc4ccc(N5C(=O)c6cccc7cccc5c67)cc4)c4ccccc43)[C@H]2C)cc1,active
9,CCCN(C)C[C@H]1OCCCC[C@@H](C)Oc2ccc(NC(=O)Nc3c(C)noc3C)cc2C(=O)N([C@H](C)CO)C[C@@H]1C,inactive
10,C[C@@H]1CN([C@H](C)CO)C(=O)Cc2cc(NS(=O)(=O)c3ccccc3)ccc2O[C@@H]1CN(C)Cc1ccc(Cl)c(Cl)c1,active
11,C[C@H]1CCCCO[C@H](CN(C)Cc2ccncc2)[C@@H](C)CN([C@@H](C)CO)C(=O)c2cc(NC(=O)NC3CCCCC3)ccc2O1,inactive
12,Cc1ccc(S(=O)(=O)N(C)C[C@H]2Oc3ccc(NC(=O)C4CC4)cc3CC(=O)N([C@@H](C)CO)C[C@@H]2C)cc1,inactive
13,COc1ccc2c3c(n(c2c1)C)[C@@H](CO)N(C[C@]13CN(Cc2ccncc2)C1)C(=O)CN1CCOCC1,inactive
14,C[C@@H]1CCCCO[C@@H](CN(C)S(C)(=O)=O)[C@@H](C)CN([C@H](C)CO)C(=O)c2cc(NS(=O)(=O)c3ccc(F)cc3)ccc2O1,inactive
15,C[C@H](CO)N1C[C@H](C)[C@@H](CN(C)Cc2ccc(-c3ccccc3)cc2)Oc2ccc(NS(=O)(=O)c3cccs3)cc2C1=O,inactive
16,C[C@H](CO)N1C[C@H](C)[C@@H](CN(C)S(=O)(=O)c2ccc(Cl)cc2)Oc2ccc(NC(=O)C3CC3)cc2CC1=O,inactive
17,O=C(C[C@H]1CC[C@@H]2[C@H](COC[C@H](O)CN2C(=O)Nc2ccc(Cl)c(Cl)c2)O1)NCc1ccc(Cl)c(Cl)c1,active
18,C[C@H](CO)N1C[C@H](C)[C@H](CN(C)C(=O)Nc2cccc3ccccc23)Oc2c(NC(=O)Nc3ccc(F)cc3)cccc2C1=O,inactive
19,C[C@@H]1CN([C@H](C)CO)C(=O)c2cc(NC(=O)c3ccccc3)ccc2O[C@@H](C)CCCCO[C@H]1CN(C)Cc1ccc(Cl)c(Cl)c1,active
20,Nc1ncnc2c1ncn2[C@@H]1C=C[C@H](CO)O1,inactive
21,Cc1ccc(S(=O)(=O)N(C)C[C@H]2Oc3cc(C#Cc4ccncc4)ccc3S(=O)(=O)N([C@H](C)CO)C[C@H]2C)cc1,active
22,C[C@@H]1CCCCO[C@H](CN(C)Cc2ccccc2)[C@H](C)CN([C@H](C)CO)C(=O)c2cc(NC(=O)NC3CCCCC3)ccc2O1,inactive
23,CC(C)NC(=O)N(C)C[C@H]1OCCCC[C@H](C)Oc2ccc(NC(=O)Nc3cccc4ccccc34)cc2C(=O)N([C@H](C)CO)C[C@@H]1C,inactive

# From the antibiotic and cytotoxicity screens of Wong et al. (2023)
